Assay results as given in ChEMBL document CHEMBL4513216, “Probing the Open Global Health Chemical Diversity Library for Multistage-Active Starting Points for Next-Generation Antimalarials” (ACS Infect Dis, 2020).
The whole screen tested about 69,000 compounds, of which about 8,600 (12%) showed an effect of 50% or more. The full list was thinned out, with strong results kept by preference.

Each compound was assayed on Plasmodium berghei (assay: Screen against P. berghei liver stage (PbLuc), transformed with Luciferase, at 10uM). Settings: tested at 10 uM.
Format: functional, HepG2

Compound	INHIBITION [%]
Cc1csc([C@@H]2C[C@@H]3CCN(C(=O)c4ccnnc4)C[C@H]3O2)n1	-19
NC(=O)C1(CCCc2ccccn2)CCCN(CCO)C1 (centres undefined)	30.8
CC1CCN(C(=O)CN(Cc2ccco2)C2CC2)CC1	37
COc1cc(CNCc2c(C)nn(CC(C)C)c2N(C)C)ccn1	77.1
O=C(c1ccsc1)N1C[C@H]2CN(Cc3cccnc3)C(=O)[C@H]2C1	4.61
CC(C)C(=O)N1CCN(c2ncnc3cc4c(cc23)OCCO4)CC1	2.69
C=C(C)COc1cccc(CNCc2nc3ccccc3c(=O)[nH]2)c1	28.5
CNC(=O)c1csc(-c2cccnc2)n1	-17.2
O=C(NCc1nnc2n1CCC2)c1cn(-c2ccccc2Br)nn1	50.4
CC(C)n1cc(CN(Cc2ccc(F)cc2)CC2CCCO2)cn1 (centres undefined)	18.4
C[C@H]1CN(Cc2cnn(C)c2)C[C@@]12CCN(Cc1cccnc1)C2=O	48.2
COCCN1CCOCC12CCN(C(=O)Cc1cccs1)CC2	24.9
COCC1CN(CC2CC2)Cc2nn(CC3CC3)cc21 (centres undefined)	56.7
CC(C)N(CCNC(=O)c1n[nH]c2ccccc12)C(C)C	24.8
O=c1[nH]c2c(c(=O)n1C1CCCCC1)CCC2Nc1ccccn1 (centres undefined)	24.2
CNc1ncc(CN(C)Cc2cc3n(n2)CCNC3)cn1	-99.3
CCOc1ccc(C(=O)CCC(=O)N(C)Cc2cnccn2)cc1C	40.6
CN(Cc1ccco1)C[C@H]1OC[C@@H]2CCN(Cc3cccnc3)C[C@@H]21	41.4
Cc1ccc(CN(C(=O)c2cccc(NC(N)=O)c2)C2CC2)o1	17.9
O=C(NCc1nnc2n1C(C(=O)NC1CC1)CC2)c1ccc(Cl)cc1Cl (centres undefined)	44.9
CN1CCC(N(C)C(=O)CSc2ccc(F)c(F)c2)C1=O (centres undefined)	-0.897
O=C(O)c1c(-c2cccnc2)ncc2c1CCN(CC1CCOC1)C2 (centres undefined)	-21.1
COc1ccc(C2CCCCCN2CCCNS(C)(=O)=O)cc1 (centres undefined)	0.914

Compound	INHIBITION [%]
CN1CCCC1c1nccnc1-c1ccc(C(=O)O)cc1 (centres undefined)	-14.2
CC(C)c1nnc2n1CCN(C(C(N)=O)c1ccc(F)cc1)C2 (centres undefined)	20
Cc1ccc(CN2CCCn3c(nc(CN4CCCC4)cc3=O)C2)s1	43.2
Cn1ccc(C(=O)N2CCOC(c3ccc(C(N)=O)cn3)C2)n1 (centres undefined)	22
O=C(C1CC=CC1)N1CCCn2nnc(CNc3ncccn3)c2C1	29.5
Cc1nn(CC(C)C)c(N(C)C)c1CNCc1cc2ccccc2[nH]1	67.3
Cn1ccnc1CN1CCC(F)(F)C2(CCN(c3cccnc3)C2)C1 (centres undefined)	31.2
CN(Cc1ncc[nH]1)CC(c1cccs1)N1CCOCC1 (centres undefined)	12.8
CCN1CCN(C)C(=O)C12CCN(Cc1csc(C)n1)CC2	-1.28
CC(C)CN1C[C@@H]2C[C@H](C(=O)NCc3cccnc3)[C@H](C1)O2	58.5
CCc1nccn1CCCNc1nccc(-c2c(C)nn(C)c2C)n1	65.2
CCNC(=O)c1ccc2ccc(N(CC)CC)n2c1	55.6
CCn1cnnc1CCNc1nc(C)cc(C)c1C#N	32.775
COc1cccc(CC2CN(C3CCN(C(C)=O)CC3)CCO2)c1 (centres undefined)	1.81
COCCN1CCC(NCc2ccc(F)cc2F)C1 (centres undefined)	25.4
c1cnn(CC2CN(CC3CCCCC3)CCO2)c1 (centres undefined)	-71.2
Cn1ccc(NC(=O)Cc2cccc(F)c2)n1	-74.2
Cc1ncoc1C(=O)N1CC[C@@H](O)[C@@H](O)[C@H](N2CCC(F)(F)CC2)C1	20.4
CN(C)CCN1CCCC12CCN(Cc1nccn1C)CC2	70.2
CCN1CCCn2c(nc(CNC(=O)c3ccsc3)cc2=O)C1	58
CCc1n[nH]c(C2CN(C(=O)c3cscn3)CCO2)n1 (centres undefined)	-23.9
Cn1ccnc1SC1CCc2ccccc2NC1=O (centres undefined)	4.07
COc1ccc(C)cc1CN1CCn2cccc2C1C (centres undefined)	84.2

Compound	INHIBITION [%]
CC(C)(C)C(=O)NCCC(=O)N1CCC(Nc2cccnn2)CC1	41.5
CN1CCCN(c2nc(C3CC3)ns2)CC1	-31.5
Cc1nc(N2CCCOC(Cn3cccn3)C2)c2sccc2n1 (centres undefined)	65.7
CC(C)C1CC(=O)Nc2c1cnn2Cc1ccco1 (centres undefined)	7.85
COc1ccc2c(c1)ncn2C[C@]1(O)CCCN2CCCC[C@@H]21	58.5
CCC(NC(=O)COC)c1ccccc1OCC(=O)N1CCCC1 (centres undefined)	-4.65
O=C(CCc1ccccc1)NCC1CCN(Cc2ccsc2)CC1	-11.8
Cn1cccc1C(=O)N1C[C@@H](OCc2cccnc2)[C@H]2OCCC[C@H]21	41.3
CS(=O)(=O)NCc1cnc2n1CCN(Cc1cccnc1)CC2	15.4
CC1CN(Cc2noc(C3CC3)n2)CCN1Cc1nccn1C (centres undefined)	55.9
Cc1cc(C)c2c(NCc3nncn3C3CCCCC3)ncnc2n1	-41.4
COCCN1CCOCC12CCN(C(=O)c1ccncc1)CC2	47.4
CS(=O)(=O)CCCN1CCN(C(C#N)c2ccccc2)CC1 (centres undefined)	21.2
CC(C)Nc1ncnc2c1CCN(Cc1nccn1C)CC2	24.9
COc1ccc(CCN2CC(n3nc(C)cc3C)C2)cc1	-6.61
CC(C)c1cc(C2CCN(C(=O)Cn3cncn3)CC2)[nH]n1	17
Cc1cc(N2CCN(Cc3cn(C)nc3C)CC2)cc(C2CCCN2)n1 (centres undefined)	-10
O=C(CCC(=O)N1CCc2[nH]c3ccccc3c2C1)NCc1ccco1	1.41
COCCN1CCN(CC(=O)N(C)Cc2ccsc2)CC1	65.7
Cn1cc(CN2CCc3ncnc(N4CCOCC4)c3CC2)cn1	5.36
CC(=O)N1CCCN(C(=O)NCc2ccccn2)CC1	53.3
Cc1nc(N2CCCC2)nc2c1CCN(Cc1ccoc1)CC2	8.03
CN(C)c1ncccc1CNC(=O)NCCN(C)C1CCCC1	28.8
